Screening results from PubChem.
Tau FP inhib: blocks human tau fibril formation measured by polarization | Potency, µM (doses to about 57.7 µM), usual class: inhibitors | 280,000 tested, 0.39% active | AID 1468 | P10636 | K18 P301L tau heparin fibrillization, Alexa594 FP, 6 h; further: nearly all actives have a fitted effect of over 55% in size
Target sequence (P10636 561-689 P618L limits assumed): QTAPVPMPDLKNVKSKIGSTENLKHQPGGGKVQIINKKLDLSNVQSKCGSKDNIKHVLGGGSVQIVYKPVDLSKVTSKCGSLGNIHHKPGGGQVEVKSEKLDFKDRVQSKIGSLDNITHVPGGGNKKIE
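Compound effects on tau fibrillization are measured by Alexa 594 fluorescence polarization (ex 555, em 632 nm). K18 P301L tau is used at 15 uM with 0.24 uM labeled tracer, and 20 uM heparin induces aggregation over 6 hr at 37 C.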
Tau fluor counter: counter-screen for tau fibril formation inhibitors | tau K18 P301L Alexa594 fluorescence, heparin fibrillization | Potency, µM (doses to about 57.7 µM) | 280,000 tested, 0.93% active | AID 1463; further: nearly all actives have a fitted effect of over 55% in size
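Human tau K18 P301L (15 uM unlabeled, 0.24 uM Alexa 594-labeled) in 100 mM sodium acetate pH 7 with 20 uM heparin, 6 hr at 37 C. ThT 30 uM added, 1 hr ambient; Alexa 594 FP and total fluorescence read at 555/632 nm.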
Tau ThT inhib: tau fibrillization inhibition (ThT binding) | P10636 | recombinant tau K18 P301L (four-repeat tau fragment), heparin-induced fibrillization, ThT fluorescence | Potency, µM (series often up to 57.4 µM), most hits filed as inhibitors | 270,000 tested, 2.1% active | AID 1460; further: nearly all actives have a fitted effect of over 55% in size
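K18 P301L tau (15 uM + 0.24 uM Alexa 594-tagged), heparin 20 uM, NaOAc pH 7, 6 h 37 C; ThT 30 uM, 1 h RT, ex 450/em 510 nm.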
Coupling enz: inhibits coupling enzyme system, counter-screen for aldolase hits; AID 2472; coupling enzyme system counterscreen, AmpLite Red fluorescence; activity change, negative = inhibition, % at 58.2 µM, hits read low; 290,000 tested, 0.67% active; in the data active means activity change below about -30%
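Counterscreen lacking aldolase: glyceraldehyde-3-phosphate coupling-enzyme reagent preincubated 10 min at RT with compound (at 57.5 uM final), then substrate/coupling system with AmpLite Red added; fluorescence read at 525/598 nm after 20 min RT.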
Sfp PPTase inh: Sfp phosphopantetheinyl transferase inhibition; Q9F4F7; Biochemical Sfp PPTase activity, qHTS; Potency, µM, actives largely listed as inhibitors; 310,000 tested, 3.5% active; AID 1490;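 further: the enzyme is Sfp with the accession as filed and its product quenches rhodamine fluorescence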
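Compounds were incubated with enzyme (final 15 nM) for 15 min at room temperature before substrate addition started the reaction. Fluorescence at 525 nm excitation, 598 nm emission was recorded immediately and after 30 minutes.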
Numbers stand for hits; i = inactive; ? = inconclusive; nt = no result given; [ ] = remark or other dose. Most compounds without a hit are left out; they make up all but 5.2% or so of the library. Unless noted, the call rests on the fitted dose curve; in most records, active means well fitted curve in the direction sought with a large enough effect; inconclusive means small, poorly fitted or top-dose-only effect, or another doubt; inactive means no such curve, though single readings can be large; an effect the other way counts as inactive or inconclusive.

SMILES	Tau FP inhib	Tau fluor counter	Tau ThT inhib	Coupling enz	Sfp PPTase inh
COc1ccc(N2CCN(C(=O)CSc3nc4[nH]ncc4c(=O)n3-c3cccc4ccccc34)CC2)cc1	i	?	?	i	i
N#CCCCS(=O)(=O)c1nc2ccccc2s1	i	i	i	i	i
Nc1c(C(=O)Nc2ccc(F)c(F)c2)sc2nc(-c3ccncc3)ccc12	i	?	?	nt	nt
COc1cccc(-c2cc(NCc3ccccc3OC)ncn2)c1	nt	nt	nt	i	i
Cc1ccc2nc(/C(C#N)=C/c3ccc(-c4cccc(Cl)c4)o3)[nH]c2c1	i	?	i	nt	nt
CC(=O)Oc1ccc(C(=O)[C@H]2[C@H]3C(=O)N(c4ccccc4)C(=O)[C@H]3[C@@H]3C=CC=NN32)cc1	i	i	i	-41.4	?
CCN(CCNCC(O)COCc1ccc(Cl)cc1)c1cccc(C)c1 (stereo not drawn)	i	i	i	i	10µM
CCOc1ccc(N/C=C/C(=O)c2ccc3ccccc3c2)c([N+](=O)[O-])c1	i	?	1.1µM	i	i
COc1ccc2oc(=O)c(-c3csc(Nc4cccc(O)c4)n3)cc2c1	i	6.31µM[quencher]	12.6µM	i	?
Cc1ccc2[nH]c(=O)c(C(c3nnnn3CC3CCCO3)N3CCCc4ccccc43)cc2c1 (stereo not drawn)	i	i	?	i	45µM
Cc1cccc(OCC(=O)N/N=C\c2cc3c(cc2[N+](=O)[O-])OCO3)c1C	?	?	?	i	25µM
O=C(NCc1ccc(F)cc1)c1ccc(NC(=O)N2CC3CCCN3c3ccccc32)cc1 (stereo not drawn)	i	?	i	nt	nt
CCc1ccc(NC(=O)N2CC(C)Oc3ccc(C)cc32)cc1 (stereo not drawn)	i	2.5µM[quencher]	i	nt	nt
Oc1ccc2ccccc2c1CNc1cnc2ccccc2c1	i	?	?	-46	28µM
Cc1[nH]c2ccccc2c1CN1CCC(Cc2ccccc2)CC1	i	i	?	i	79µM
Cc1ccc(C(=O)CSc2n[nH]c(C)n2)cc1	i	i	i	i	89µM
CC(C)c1ccc(OCC(=O)N(Cc2cccs2)C2CCS(=O)(=O)C2)cc1 (stereo not drawn)	i	i	i	nt	nt
COCCNC(=S)NN=C1CCCCCC1	i	i	i	i	56µM
Cc1ccc(Cl)cc1NC(=O)C(=O)NCC(c1cccnc1)N1CCc2ccccc21 (stereo not drawn)	?	?	i	nt	nt
O=C1Nc2ccccc2C(=O)N2CCC[C@@H]12	i	i	i	i	i
Cc1nc2ccccc2c(=O)[nH]1	i	i	i	i	i
Cc1cc(C)c(S(=O)(=O)OC[C@H]2C=CC[C@@H](CCC[C@H]3O[C@H](C(=O)OC(C)C)CC[C@@H]3C)O2)c(C)c1	i	i	i	i	i
O=C(Cc1cccs1)N1CCN(c2ccc([N+](=O)[O-])cc2)CC1	i	i	3.55µM	i	i
Cc1ccc(OCCOCCn2ccnc2)c(Br)c1	i	i	i	i	79µM
CCOC(=O)NC1(NCC(C)C)Oc2ccccc2O1	i	?	?	i	79µM
SMILES	Tau FP inhib	Tau fluor counter	Tau ThT inhib	Coupling enz	Sfp PPTase inh
Cc1ccc(O)c(-c2cc(-c3ccccc3[N+](=O)[O-])[nH]n2)c1	i	?	?	i	i
Cn1c(NCc2cc(Br)ccc2O)nc2ccccc21	?	i	i	i	i
CC1CCN(C2=C(NS(=O)(=O)c3ccccc3)C(=O)c3ccccc3C2=O)CC1	?	11µM[quencher]	13µM	i	i
Cc1cc(C)n(-c2ncc3c(n2)N(CCO)CCOC3=O)n1	i	i	i	i	i
COc1ccc(-c2cc(C(F)(F)F)n3nc(-c4ccc(Cl)cc4)cc3n2)cc1OC	i	i	i	nt	nt
O=C1/C(=C/c2cccs2)N=C(c2cccs2)N1Nc1ccccc1	i	?	7.1µM	i	i
N#Cc1cc2ccc(N3CCOCC3)cc2cc1C#N	i	i	?	-42.7	i
COc1ccccc1/C=C/C(C)=O	i	i	i	i	i
COc1ccc(C(=O)Nc2ccccc2C(=O)NC(Cc2ccc(O)cc2)C(=O)NNC(=O)c2ccccc2Cl)cc1 (stereo not drawn)	i	i	i	i	45µM
Cc1ccc(C)c(CN2C(=O)COc3ccccc32)c1	nt	nt	nt	i	i
C/C(=N\NC(N)=S)c1ccccc1	i	i	i	i	?
CCCCSc1nnc2c(n1)OC(C(=O)c1ccccc1)Nc1ccccc1-2 (stereo not drawn)	?	?	32µM	i	i
